{
  "source": "the supplement of paper PMC10933113",
  "note": "Structures can show the parent of a compound that is named as a salt. ± gives the uncertainty stated by the source.",
  "data": [
    {"tested_on": "THP-1", "experiment": "CD86 surface expression induction over DMSO control (% over DMSO); higher = stronger dendritic cell activation", "conditions": "exposure time: 24 h", "procedure": "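hCLAT-like CD54 and CD86 surface expression on THP1 cells after 24 h exposure at a single concentration (highest non-cytotoxic concentration, or 100-200 µM if not cytotoxic). Flow cytometry (iQue) was run on 5,000 live cells.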", "values": [
      {"smiles": "CCCCCCCCCCCCOCCO", "note": "[2-(Dodecyloxy)ethanol] (200 µM)", "CD86 surface expression induction": "57 ± 59"},
      {"smiles": "CNc1ccc(O)cc1", "note": "[4-(Methylamino)phenol Sulfate] (10 µM)", "CD86 surface expression induction": "37.1 ± 4.6"},
      {"smiles": "Oc1c(Br)cc(Br)c2cccnc12", "note": "[Broxyquinoline] (100 µM)", "CD86 surface expression induction": "57.8 ± 75"},
      {"smiles": "CCN(CC)CCSC(=O)C(c1ccccc1)c1ccccc1", "note": "[Thiphenamil] (200 µM)", "CD86 surface expression induction": "107 ± 65"},
      {"smiles": "c1ccc(SCCSc2ccccc2)cc1", "note": "[1,2-Bis(phenylthio)ethane] (100 µM)", "CD86 surface expression induction": "-2.45 ± 2.3"},
      {"smiles": "CCCCCCCC(=O)Oc1c(Br)cc(C#N)cc1Br", "note": "[Bromoxynil octanoate] (100 µM)", "CD86 surface expression induction": "-3.51 ± 5"},
      {"smiles": "O=c1[nH]sc2cc(Cl)ccc12", "note": "[Ticlatone] (10 µM)", "CD86 surface expression induction": "-7.52 ± 22"},
      {"smiles": "NC(=S)NC(N)=S", "note": "[2,4-Dithiobiuret] (200 µM)", "CD86 surface expression induction": "26.6 ± 0.3"},
      {"smiles": "CC(C)(C)c1cc(O)c(C(C)(C)C)cc1O", "note": "[2,5-Di-tert-butylbenzene-1,4-diol] (100 µM)", "CD86 surface expression induction": "6.5 ± 4.4"},
      {"smiles": "C#CCN(C)CCCOc1ccc(Cl)cc1Cl", "note": "[Clorgyline hydrochloride] (100 µM)", "CD86 surface expression induction": "-4.71 ± 3.7"},
      {"smiles": "CC(C)=CCC1C(=O)N(c2ccccc2)N(c2ccccc2)C1=O", "note": "[Feprazone] (200 µM)", "CD86 surface expression induction": "71.8 ± 44"},
      {"smiles": "COc1ccc(C(=O)c2ccc(C)cc2)c(O)c1", "note": "[Mexenone] (300 µM)", "CD86 surface expression induction": "18.8 ± 32"},
      {"smiles": "N=C(N)NN=C(/C=C/c1ccc([N+](=O)[O-])o1)/C=C/c1ccc([N+](=O)[O-])o1", "note": "[Nitrovin] (10 µM)", "CD86 surface expression induction": "88.4 ± 21"},
      {"smiles": "O=C(Nc1ccccc1)c1cc(Cl)ccc1O", "note": "[5-Chlorosalicylanilide] (10 µM)", "CD86 surface expression induction": "-11.7 ± 12"},
      {"smiles": "Cc1c(C)n(CCN(C)C)c2ccc(C(=O)OCCN(C)C)cc12", "note": "[Amindocate] (100 µM)", "CD86 surface expression induction": "1.11 ± 2.2"},
      {"smiles": "CC1COc2ccccc2N1C(=O)C(Cl)Cl", "note": "(configuration not stated) [Benoxacor] (10 µM)", "CD86 surface expression induction": "17.1 ± 5.4"},
      {"smiles": "CC(C)(C)OC(=O)c1ccc(O)cc1", "note": "[tert-Butyl 4-hydroxybenzoate] (100 µM)", "CD86 surface expression induction": "-2.42 ± 14"},
      {"smiles": "c1ccc2[nH]c(-c3cscn3)nc2c1", "note": "[Thiabendazole] (100 µM)", "CD86 surface expression induction": "6.44 ± 20"},
      {"smiles": "COC(=O)CCCCCCCC(=O)OC", "note": "[Dimethyl nonanedioate] (200 µM)", "CD86 surface expression induction": "-0.54 ± 1.9"},
      {"smiles": "Cc1cccc(N(C)C(=S)Oc2ccc3c(c2)C2CCC3C2)c1", "note": "(configuration not stated) [Tolciclate] (100 µM)", "CD86 surface expression induction": "-1.12 ± 6"},
      {"smiles": "O=CC(=O)c1ccccc1", "note": "[Phenyl glyoxal] (100 µM)", "CD86 surface expression induction": "4.41 ± 2"},
      {"smiles": "CCCOc1ccc2[nH]c(NC(=O)OC)nc2c1", "note": "[Oxibendazole] (100 µM)", "CD86 surface expression induction": "-3.54 ± 40"},
      {"smiles": "CCCCC1C(=O)N(c2ccccc2)N(c2ccc(O)cc2)C1=O", "note": "(configuration not stated) [Oxyphenbutazone] (10 µM)", "CD86 surface expression induction": "24.6 ± 15"},
      {"smiles": "CCN(CC)CCOc1ccc2c(c1)C(=O)c1cc(OCCN(CC)CC)ccc1-2", "note": "[Tilorone] (200 µM)", "CD86 surface expression induction": "58 ± 31"},
      {"smiles": "CC(C)NC(=O)c1ccc(C=O)cc1", "note": "[N-isopropyl-4-formylbenzamide] (100 µM)", "CD86 surface expression induction": "-3.04 ± 5.2"},
      {"smiles": "O=C(OCc1ccccc1)c1ccc(O)cc1", "note": "[Benzylparaben] (100 µM)", "CD86 surface expression induction": "3 ± 13"},
      {"smiles": "Oc1c(I)cc(Cl)c2cccnc12", "note": "[Clioquinol] (100 µM)", "CD86 surface expression induction": "64.9 ± 88"}
    ]}
  ]
}
